# Experimental data published in the supplement of paper PMC4466140.
# Key:
# Assay in all cases: SPOT peptide array binding signal intensity (averaged, normalized) (arbitrary units (background-subtracted, floor 0; scale differs between SH3 domains)); higher = stronger binding of the SH3 domain to the peptide
# SpBzz1-D2 = target: SpBzz1-D2
# Procedure, shortened: (§1)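 Binding signal refers to normalized, background-subtracted spot intensity averaged over replicates, expressed in arbitrary units that differ between domains. GST-fused SH3 domains from four yeast species were incubated at 10 μg/ml overnight at 4°C on cellulose membranes of synthetic 15-mer peptides with cysteines replaced by serines. Bound protein was detected with anti-GST antibody, an HRP anti-mouse secondary and luminol, and quantified with Genespotter.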
# SpCyk3 = target: SpCyk3
# Procedure, shortened: as §1
# SpHof1 = target: SpHof1
# Procedure, shortened: as §1
# SpHof1-2 = target: SpHof1-2
# Procedure, shortened: as §1
# SpHof1-3 = target: SpHof1-3
# Procedure, shortened: as §1
# SpHse1 = target: SpHse1
# Procedure, shortened: as §1
# SpLsb1 = target: SpLsb1
# Procedure, shortened: as §1
# SpLsb4 = target: SpLsb4
# Procedure, shortened: as §1
# SpMyo1 = target: SpMyo1
# Procedure, shortened: as §1
# SpNbp2 = target: SpNbp2
# Procedure, shortened: as §1
# SpPex13 = target: SpPex13
# Procedure, shortened: as §1
# SpRvs167 = target: SpRvs167
# Procedure, shortened: as §1
# SpSla1-D1-D2 = target: SpSla1-D1-D2
# Procedure, shortened: as §1
# SpSla1-D3 = target: SpSla1-D3
# Procedure, shortened: as §1
# AgAbp1 = target: AgAbp1
# Procedure, shortened: as §1
# AgBbc1 = target: AgBbc1
# Procedure, shortened: as §1
# AgBem1-D1 = target: AgBem1-D1
# Procedure, shortened: as §1
# AgBzz1-D1 = target: AgBzz1-D1
# Procedure, shortened: as §1
# AgBzz1-D2 = target: AgBzz1-D2
# Procedure, shortened: as §1
# AgCyk3 = target: AgCyk3
# Procedure, shortened: as §1
# AgFus1 = target: AgFus1
# Procedure, shortened: as §1
# AgHof1 = target: AgHof1
# Procedure, shortened: as §1
# AgHse1 = target: AgHse1
# Procedure, shortened: as §1
# AgLsb1 = target: AgLsb1
# Procedure, shortened: as §1
# AgLsb4 = target: AgLsb4
# Procedure, shortened: as §1
# AgMyo5 = target: AgMyo5
# Procedure, shortened: as §1
# AgNbp2 = target: AgNbp2
# Procedure, shortened: as §1
# AgRvs167 = target: AgRvs167
# Procedure, shortened: as §1
# AgSho1 = target: AgSho1
# Procedure, shortened: as §1
# AgSla1-D1-D2 = target: AgSla1-D1-D2
# Procedure, shortened: as §1
# AgSla1-D3 = target: AgSla1-D3
# Procedure, shortened: as §1
# CaAbp1-D1 = target: CaAbp1-D1
# Procedure, shortened: as §1
# CaAbp1-D2 = target: CaAbp1-D2
# Procedure, shortened: as §1
# CaBbc1 = target: CaBbc1
# Procedure, shortened: as §1
# CaBem1-D1 = target: CaBem1-D1
# Procedure, shortened: as §1
# CaBzz1-D1 = target: CaBzz1-D1
# Procedure, shortened: as §1
# CaBzz1-D2 = target: CaBzz1-D2
# Procedure, shortened: as §1
# CaCyk3 = target: CaCyk3
# Procedure, shortened: as §1
# CaFus1 = target: CaFus1
# Procedure, shortened: as §1
# CaHof1 = target: CaHof1
# Procedure, shortened: as §1
# CaHse1 = target: CaHse1
# Procedure, shortened: as §1
# CaLsb1 = target: CaLsb1
# Procedure, shortened: as §1
# CaLsb4 = target: CaLsb4
# Procedure, shortened: as §1
# CaMyo5 = target: CaMyo5
# Procedure, shortened: as §1
# CaNbp2 = target: CaNbp2
# Procedure, shortened: as §1
# CaRvs167 = target: CaRvs167
# Procedure, shortened: as §1
# CaRvs167-3 = target: CaRvs167-3
# Procedure, shortened: as §1
# CaSho1 = target: CaSho1
# Procedure, shortened: as §1
# CaSla1-D1-D2 = target: CaSla1-D1-D2
# Procedure, shortened: as §1
# CaSla1-D3 = target: CaSla1-D3
# Procedure, shortened: as §1
# ScAbp1 = target: ScAbp1
# Procedure, shortened: as §1
# ScBbc1 = target: ScBbc1
# Procedure, shortened: as §1
# ScBem1-D1 = target: ScBem1-D1
# Procedure, shortened: as §1
# ScBzz1-D1 = target: ScBzz1-D1
# Procedure, shortened: as §1
# ScBzz1-D2 = target: ScBzz1-D2
# Procedure, shortened: as §1
# ScCyk3 = target: ScCyk3
# Procedure, shortened: as §1
# ScFus1 = target: ScFus1
# Procedure, shortened: as §1
# ScHof1 = target: ScHof1
# Procedure, shortened: as §1
# ScHse1 = target: ScHse1
# Procedure, shortened: as §1
# ScLsb1 = target: ScLsb1
# Procedure, shortened: as §1
# ScLsb2 = target: ScLsb2
# Procedure, shortened: as §1
# ScLsb3 = target: ScLsb3
# Procedure, shortened: as §1
# ScLsb4 = target: ScLsb4
# Procedure, shortened: as §1
# ScMyo3 = target: ScMyo3
# Procedure, shortened: as §1
# ScMyo5 = target: ScMyo5
# Procedure, shortened: as §1
# ScNbp2 = target: ScNbp2
# Procedure, shortened: as §1
# ScPex13 = target: ScPex13
# Procedure, shortened: as §1
# ScRvs167 = target: ScRvs167
# Procedure, shortened: as §1
# ScSho1 = target: ScSho1
# Procedure, shortened: as §1
# ScSla1-D1-D2 = target: ScSla1-D1-D2
# Procedure, shortened: as §1
# ScSla1-D3 = target: ScSla1-D3
# Procedure, shortened: as §1
# SpAbp1-D1 = target: SpAbp1-D1
# Procedure, shortened: as §1
# SpBbc1 = target: SpBbc1
# Procedure, shortened: as §1
# SpBzz1-D1 = target: SpBzz1-D1
# Procedure, shortened: as §1
binder,measurement,setting,value
PKRRAPPPVPKKPSS,SPOT peptide array binding signal intensity,SpBzz1-D2,863
same,SPOT peptide array binding signal intensity,SpCyk3,2.5
same,SPOT peptide array binding signal intensity,SpHof1,165
same,SPOT peptide array binding signal intensity,SpHof1-2,21
same,SPOT peptide array binding signal intensity,SpHof1-3,290
same,SPOT peptide array binding signal intensity,SpHse1,143
same,SPOT peptide array binding signal intensity,SpLsb1,1820
same,SPOT peptide array binding signal intensity,SpLsb4,1020
same,SPOT peptide array binding signal intensity,SpMyo1,584
same,SPOT peptide array binding signal intensity,SpNbp2,38.5
same,SPOT peptide array binding signal intensity,SpPex13,11
same,SPOT peptide array binding signal intensity,SpRvs167,803
same,SPOT peptide array binding signal intensity,SpSla1-D1-D2,1990
same,SPOT peptide array binding signal intensity,SpSla1-D3,≤ 0
SGVRLPAPPPPPRRG,SPOT peptide array binding signal intensity,AgAbp1,606
same,SPOT peptide array binding signal intensity,AgBbc1,1230
same,SPOT peptide array binding signal intensity,AgBem1-D1,36
same,SPOT peptide array binding signal intensity,AgBzz1-D1,404
same,SPOT peptide array binding signal intensity,AgBzz1-D2,140
same,SPOT peptide array binding signal intensity,AgCyk3,2
same,SPOT peptide array binding signal intensity,AgFus1,21
same,SPOT peptide array binding signal intensity,AgHof1,472
same,SPOT peptide array binding signal intensity,AgHse1,24.5
same,SPOT peptide array binding signal intensity,AgLsb1,699
same,SPOT peptide array binding signal intensity,AgLsb4,1040
same,SPOT peptide array binding signal intensity,AgMyo5,579
same,SPOT peptide array binding signal intensity,AgNbp2,1250
same,SPOT peptide array binding signal intensity,AgRvs167,1310
same,SPOT peptide array binding signal intensity,AgSho1,36
same,SPOT peptide array binding signal intensity,AgSla1-D1-D2,38
same,SPOT peptide array binding signal intensity,AgSla1-D3,61
same,SPOT peptide array binding signal intensity,CaAbp1-D1,1510
same,SPOT peptide array binding signal intensity,CaAbp1-D2,1030
same,SPOT peptide array binding signal intensity,CaBbc1,1050
same,SPOT peptide array binding signal intensity,CaBem1-D1,544
same,SPOT peptide array binding signal intensity,CaBzz1-D1,3080
same,SPOT peptide array binding signal intensity,CaBzz1-D2,1360
same,SPOT peptide array binding signal intensity,CaCyk3,44
same,SPOT peptide array binding signal intensity,CaFus1,74
same,SPOT peptide array binding signal intensity,CaHof1,114
same,SPOT peptide array binding signal intensity,CaHse1,20
same,SPOT peptide array binding signal intensity,CaLsb1,0.5
same,SPOT peptide array binding signal intensity,CaLsb4,1890
same,SPOT peptide array binding signal intensity,CaMyo5,42
same,SPOT peptide array binding signal intensity,CaNbp2,216
same,SPOT peptide array binding signal intensity,CaRvs167,1350
same,SPOT peptide array binding signal intensity,CaRvs167-3,10.2
same,SPOT peptide array binding signal intensity,CaSho1,34
same,SPOT peptide array binding signal intensity,CaSla1-D1-D2,3580
same,SPOT peptide array binding signal intensity,CaSla1-D3,77.2
same,SPOT peptide array binding signal intensity,ScAbp1,452
same,SPOT peptide array binding signal intensity,ScBbc1,267
same,SPOT peptide array binding signal intensity,ScBem1-D1,≤ 0
same,SPOT peptide array binding signal intensity,ScBzz1-D1,257
same,SPOT peptide array binding signal intensity,ScBzz1-D2,36
same,SPOT peptide array binding signal intensity,ScCyk3,6.5
same,SPOT peptide array binding signal intensity,ScFus1,3.5
same,SPOT peptide array binding signal intensity,ScHof1,482
same,SPOT peptide array binding signal intensity,ScHse1,169
same,SPOT peptide array binding signal intensity,ScLsb1,438
same,SPOT peptide array binding signal intensity,ScLsb2,438
same,SPOT peptide array binding signal intensity,ScLsb3,2990
same,SPOT peptide array binding signal intensity,ScLsb4,2100
same,SPOT peptide array binding signal intensity,ScMyo3,1670
same,SPOT peptide array binding signal intensity,ScMyo5,864
same,SPOT peptide array binding signal intensity,ScNbp2,622
same,SPOT peptide array binding signal intensity,ScPex13,1050
same,SPOT peptide array binding signal intensity,ScRvs167,3210
same,SPOT peptide array binding signal intensity,ScSho1,1100
same,SPOT peptide array binding signal intensity,ScSla1-D1-D2,2820
same,SPOT peptide array binding signal intensity,ScSla1-D3,9
same,SPOT peptide array binding signal intensity,SpAbp1-D1,2280
same,SPOT peptide array binding signal intensity,SpBbc1,19.2
same,SPOT peptide array binding signal intensity,SpBzz1-D1,3360
same,SPOT peptide array binding signal intensity,SpBzz1-D2,1490
same,SPOT peptide array binding signal intensity,SpCyk3,17
same,SPOT peptide array binding signal intensity,SpHof1,248
same,SPOT peptide array binding signal intensity,SpHof1-2,231
same,SPOT peptide array binding signal intensity,SpHof1-3,1500
same,SPOT peptide array binding signal intensity,SpHse1,67.5
same,SPOT peptide array binding signal intensity,SpLsb1,870
same,SPOT peptide array binding signal intensity,SpLsb4,6010
same,SPOT peptide array binding signal intensity,SpMyo1,502
same,SPOT peptide array binding signal intensity,SpNbp2,26
same,SPOT peptide array binding signal intensity,SpPex13,35
same,SPOT peptide array binding signal intensity,SpRvs167,2550
same,SPOT peptide array binding signal intensity,SpSla1-D1-D2,993
same,SPOT peptide array binding signal intensity,SpSla1-D3,0.5
